# Test system: M. mycetomatis strain mm55
# Parameters: species or system Madurella mycetomatis MM55 hyphae; CellTiter-Glo 3D luminescence viability of fungal hyphae, single-point 2 uM library screen, per cent of growth control
# Conditions: primary screen, metabolic activity vs growth control; 96 h, 2 µM; inhibitor
# Description: To determine the in vitro susceptibility of M. mycetomatis to the compounds, a hyphal inoculum was prepared as described elsewhere.[19] This M. mycetomatis hyphal suspension (60 µL) was added to each of the wells in the 384-well plate, leading to a final testing concentration of 2 µM per compound. Each plate also contained a growth control (60 µL of M. mycetomatis hyphal suspension, plus 0.6 µL of DMSO) and a negative control (60 µL of culture medium, plus 0.6 µL of DMSO). Plates were then incubated for 4 days at 37°C, after which 30 µL of CellTiter-Glo 3D Cell Viability reagent was added to every well.[19] After 25 min of incubation at room temperature, the luminescence was measured with a CytoFluor Series 4000 luminometer (PerSeptive Biosystems, Framingham, MA, USA). To determine the metabolic activity, the following formula was used: where, GC is growth control and NC is negative control. The luminescence measured for the GC is considered as 100% metabolic activity. The luminescence for the NC is considered as 0% metabolic activity. […] The Oncode Drug Repurposing library was based on the drug repurposing library from the Drug Repurposing Hub of the Broad Institute and recreated by the Oncode institute.[13] The library contained 5631 drugs.[18] […]
row,SMILES,% viability
1,"C[N+]1(C)CCc2cc3c(cc2[C@H]1[C@@H]1OC(=O)c2c1ccc1c2OCO1)OCO3 [ONC0000006, bicucullinemethochloride]",85.19%
2,"C[C@]12CC[C@@H]3c4ccc(OC(=O)N(CCCl)CCCl)cc4CC[C@H]3[C@@H]1CC[C@@H]2OP(=O)(O)O [ONC0003506, estramustine phosphatena]",76.07%

# From PMC12670160, “A drug-repurposing screen of FDA- and EMA-approved drugs identifies two NF-κB inhibitors active against eumycetoma” (Journal of Antimicrobial Chemotherapy, 2025)
